In doi:10.1101/2024.03.05.583629 one finds binding signal data, which are given here for 39 sequences.

Sequence of pT7_6His-AlfaTag-HOXD13 (P35453 263-343): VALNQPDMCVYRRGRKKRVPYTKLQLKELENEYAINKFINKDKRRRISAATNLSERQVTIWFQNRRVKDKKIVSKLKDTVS

This experiment addresses pT7_6His-AlfaTag-HOXD13 (human, UniProt P35453 263-343). Kind of experiment: PADIT-seq. The following applies: dsDNA, one strand shown.
“CTCGAGGATATCAAGATCTGGCCTCGGCCTTTTAGACGGAACCTCTAGCTAGCCGACTCACTATAGGGATAATCGCCCTGAGCAAAGACC”: the binding signal is -0.199 ± 0.091 log2FC.

In turn, “CTCGAGGATATCAAGATCTGGCCTCGGCTTTTTAATTGGAACCTCTAGCTAGCCGACTCACTATAGGGATAATCGCCCTGAGCAAAGACC” displayed a binding signal of 2.41 ± 0.0904 log2FC.

For the sequence “CTCGAGGATATCAAGATCTGGCCTCGGCAAGATAAAAGGAACCTCTAGCTAGCCGACTCACTATAGGGATAATCGCCCTGAGCAAAGACC”, the binding signal stood at 0.282 ± 0.0917 log2FC.

In turn, “CTCGAGGATATCAAGATCTGGCCTCGGCCTTTTACACGGAACCTCTAGCTAGCCGACTCACTATAGGGATAATCGCCCTGAGCAAAGACC” had a binding signal of 1.93 ± 0.075 log2FC.

Take “CTCGAGGATATCAAGATCTGGCCTCGGCCGCTTACGCGGAACCTCTAGCTAGCCGACTCACTATAGGGATAATCGCCCTGAGCAAAGACC”: the binding signal was -0.713 ± 0.125 log2FC.

“CTCGAGGATATCAAGATCTGGCCTCGGCGTAATAAAAGGAACCTCTAGCTAGCCGACTCACTATAGGGATAATCGCCCTGAGCAAAGACC” showed a binding signal of 2.86 ± 0.0699 log2FC.

Regarding “CTCGAGGATATCAAGATCTGGCCTCGGCATTTTAAGGGGAACCTCTAGCTAGCCGACTCACTATAGGGATAATCGCCCTGAGCAAAGACC”, the binding signal turned out to be 1.95 ± 0.0802 log2FC.

“CTCGAGGATATCAAGATCTGGCCTCGGCCTTTTATATGGAACCTCTAGCTAGCCGACTCACTATAGGGATAATCGCCCTGAGCAAAGACC” yielded a binding signal of 2.91 ± 0.0779 log2FC.

For the sequence “CTCGAGGATATCAAGATCTGGCCTCGGCCTTTTACCCGGAACCTCTAGCTAGCCGACTCACTATAGGGATAATCGCCCTGAGCAAAGACC”, the binding signal was -0.00238 ± 0.0891 log2FC.

Sequence “CTCGAGGATATCAAGATCTGGCCTCGGCATTTTAGATGGAACCTCTAGCTAGCCGACTCACTATAGGGATAATCGCCCTGAGCAAAGACC” registered a binding signal of 0.542 ± 0.096 log2FC.

For “CTCGAGGATATCAAGATCTGGCCTCGGCCGCCCAATTGGAACCTCTAGCTAGCCGACTCACTATAGGGATAATCGCCCTGAGCAAAGACC”, the binding signal is -0.555 ± 0.114 log2FC.

Consider “CTCGAGGATATCAAGATCTGGCCTCGGCGTTTTAACCGGAACCTCTAGCTAGCCGACTCACTATAGGGATAATCGCCCTGAGCAAAGACC”, for which the binding signal is -0.0101 ± 0.0939 log2FC.

On to “CTCGAGGATATCAAGATCTGGCCTCGGCGCCGTAAAAGGAACCTCTAGCTAGCCGACTCACTATAGGGATAATCGCCCTGAGCAAAGACC”, for which the binding signal was 1.76 ± 0.0756 log2FC.

Consider “CTCGAGGATATCAAGATCTGGCCTCGGCCTTTTACCTGGAACCTCTAGCTAGCCGACTCACTATAGGGATAATCGCCCTGAGCAAAGACC”, for which the binding signal was -0.0573 ± 0.0997 log2FC.

The sequence “CTCGAGGATATCAAGATCTGGCCTCGGCCTTTTACAGGGAACCTCTAGCTAGCCGACTCACTATAGGGATAATCGCCCTGAGCAAAGACC” returned a binding signal of 2.83 ± 0.0828 log2FC.

In the case of “CTCGAGGATATCAAGATCTGGCCTCGGCGTTTTACACGGAACCTCTAGCTAGCCGACTCACTATAGGGATAATCGCCCTGAGCAAAGACC”, the binding signal came to 2.15 ± 0.0769 log2FC.

As to “CTCGAGGATATCAAGATCTGGCCTCGGCTAATTAAAAGGAACCTCTAGCTAGCCGACTCACTATAGGGATAATCGCCCTGAGCAAAGACC”, the binding signal came to 2.92 ± 0.0818 log2FC.

Turning to “CTCGAGGATATCAAGATCTGGCCTCGGCGTGGTAAAAGGAACCTCTAGCTAGCCGACTCACTATAGGGATAATCGCCCTGAGCAAAGACC”, the binding signal amounted to 1.02 ± 0.077 log2FC.

“CTCGAGGATATCAAGATCTGGCCTCGGCCTTTTACTAGGAACCTCTAGCTAGCCGACTCACTATAGGGATAATCGCCCTGAGCAAAGACC” registered a binding signal of 3.01 ± 0.0725 log2FC.

“CTCGAGGATATCAAGATCTGGCCTCGGCTTTTTAAAAGGAACCTCTAGCTAGCCGACTCACTATAGGGATAATCGCCCTGAGCAAAGACC” came in with a binding signal of 2.52 ± 0.0678 log2FC.

“CTCGAGGATATCAAGATCTGGCCTCGGCCCGGTAAAAGGAACCTCTAGCTAGCCGACTCACTATAGGGATAATCGCCCTGAGCAAAGACC” displayed a binding signal of 0.409 ± 0.0951 log2FC.

Consider “CTCGAGGATATCAAGATCTGGCCTCGGCGATCCACGCGGAACCTCTAGCTAGCCGACTCACTATAGGGATAATCGCCCTGAGCAAAGACC”, for which the binding signal was -1.01 ± 0.105 log2FC.

As to “CTCGAGGATATCAAGATCTGGCCTCGGCGTTTTAATGGGAACCTCTAGCTAGCCGACTCACTATAGGGATAATCGCCCTGAGCAAAGACC”, the binding signal was 2.46 ± 0.0744 log2FC.

Sequence “CTCGAGGATATCAAGATCTGGCCTCGGCGCACTAAAAGGAACCTCTAGCTAGCCGACTCACTATAGGGATAATCGCCCTGAGCAAAGACC” gave a binding signal of 0.431 ± 0.0748 log2FC.

“CTCGAGGATATCAAGATCTGGCCTCGGCTACCTAAAAGGAACCTCTAGCTAGCCGACTCACTATAGGGATAATCGCCCTGAGCAAAGACC” showed a binding signal of -0.459 ± 0.127 log2FC.

Turning to “CTCGAGGATATCAAGATCTGGCCTCGGCGTTTTATGTGGAACCTCTAGCTAGCCGACTCACTATAGGGATAATCGCCCTGAGCAAAGACC”, the binding signal was found to be 2.96 ± 0.0773 log2FC.

Sequence “CTCGAGGATATCAAGATCTGGCCTCGGCAATTTAAAAGGAACCTCTAGCTAGCCGACTCACTATAGGGATAATCGCCCTGAGCAAAGACC” registered a binding signal of 2.32 ± 0.0729 log2FC.

Sequence “CTCGAGGATATCAAGATCTGGCCTCGGCAGAGTAAAAGGAACCTCTAGCTAGCCGACTCACTATAGGGATAATCGCCCTGAGCAAAGACC” showed a binding signal of 0.253 ± 0.1 log2FC.

“CTCGAGGATATCAAGATCTGGCCTCGGCGTTTTAGTTGGAACCTCTAGCTAGCCGACTCACTATAGGGATAATCGCCCTGAGCAAAGACC” had a binding signal of 0.145 ± 0.11 log2FC.

In the case of “CTCGAGGATATCAAGATCTGGCCTCGGCTGAGTAAAAGGAACCTCTAGCTAGCCGACTCACTATAGGGATAATCGCCCTGAGCAAAGACC”, the binding signal was 0.229 ± 0.0993 log2FC.

Take “CTCGAGGATATCAAGATCTGGCCTCGGCGTTTTAAAAGGAACCTCTAGCTAGCCGACTCACTATAGGGATAATCGCCCTGAGCAAAGACC”: the binding signal was 2.44 ± 0.0598 log2FC.

“CTCGAGGATATCAAGATCTGGCCTCGGCCGGATAAAAGGAACCTCTAGCTAGCCGACTCACTATAGGGATAATCGCCCTGAGCAAAGACC” showed a binding signal of 0.58 ± 0.0859 log2FC.

Sequence “CTCGAGGATATCAAGATCTGGCCTCGGCCTTATAAAAGGAACCTCTAGCTAGCCGACTCACTATAGGGATAATCGCCCTGAGCAAAGACC” came in with a binding signal of 2.88 ± 0.0949 log2FC.

On to “CTCGAGGATATCAAGATCTGGCCTCGGCATTTTACGCGGAACCTCTAGCTAGCCGACTCACTATAGGGATAATCGCCCTGAGCAAAGACC”, for which the binding signal came out at 2.16 ± 0.0812 log2FC.

“CTCGAGGATATCAAGATCTGGCCTCGGCCTTCCACGCGGAACCTCTAGCTAGCCGACTCACTATAGGGATAATCGCCCTGAGCAAAGACC”: the binding signal was -1.1 ± 0.121 log2FC.

As to “CTCGAGGATATCAAGATCTGGCCTCGGCATTTTAGAAGGAACCTCTAGCTAGCCGACTCACTATAGGGATAATCGCCCTGAGCAAAGACC”, the binding signal turned out to be 0.382 ± 0.0937 log2FC.

On to “CTCGAGGATATCAAGATCTGGCCTCGGCATTTTAATTGGAACCTCTAGCTAGCCGACTCACTATAGGGATAATCGCCCTGAGCAAAGACC”, for which the binding signal was determined as 2.74 ± 0.0827 log2FC.

For “CTCGAGGATATCAAGATCTGGCCTCGGCACAATAAAAGGAACCTCTAGCTAGCCGACTCACTATAGGGATAATCGCCCTGAGCAAAGACC”, the binding signal came to 2.72 ± 0.0742 log2FC.

Consider “CTCGAGGATATCAAGATCTGGCCTCGGCGTTTTAGCGGGAACCTCTAGCTAGCCGACTCACTATAGGGATAATCGCCCTGAGCAAAGACC”, for which the binding signal was -0.00405 ± 0.124 log2FC.
